# D2 ag-1: D2 dopamine receptor (human) agonism; HEK293 T-REx D2 cells, calcium flux agonist mode; activation, % at 2 µM; actives 0.53% (n = 340,000);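 active = activation over 3 SD above normal in the single-dose calcium agonist read, cut at about 30% in these data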
# Target sequence (P14416 whole entry, looked up): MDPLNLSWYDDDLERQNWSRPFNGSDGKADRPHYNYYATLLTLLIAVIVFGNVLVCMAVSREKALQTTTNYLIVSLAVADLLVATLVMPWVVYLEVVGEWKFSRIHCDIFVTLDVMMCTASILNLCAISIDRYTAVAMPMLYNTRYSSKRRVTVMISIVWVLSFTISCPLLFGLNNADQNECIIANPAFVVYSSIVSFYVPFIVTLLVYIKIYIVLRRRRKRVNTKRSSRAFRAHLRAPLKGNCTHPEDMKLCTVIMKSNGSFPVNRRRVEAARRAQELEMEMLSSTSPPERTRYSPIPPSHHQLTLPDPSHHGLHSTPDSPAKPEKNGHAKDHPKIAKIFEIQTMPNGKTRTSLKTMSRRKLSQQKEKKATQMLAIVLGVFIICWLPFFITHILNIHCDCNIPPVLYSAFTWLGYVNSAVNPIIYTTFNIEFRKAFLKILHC
#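 HEK293 Trex D2 cells, tetracycline-induced, o/n 30 C 5% CO2; no-wash Ca dye, RT 30–90 min; 10-cycle baseline, 23 nl cpd added, kinetic Ca read 180 s; agonist hits = positive Ca response.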
# D2 antag: antagonists of human D2 dopamine receptor. actives 2% (n = 340,000). P14416. HEK293 TREx D2 cells, calcium flux, dopamine EC80. inhibition, % at 10 µM. AID 485344; in the data active = inhibition above about 30%; inactive = below that, where a call was filed
#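 Tetracycline-induced HEK293 TREx cells expressing D2 receptor forced-coupled to calcium signalling, loaded with no-wash calcium dye. Compounds added and calcium flux read 180 s, then dopamine added at EC80 and read a further 180 s.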
# D2 PAM-1: positive allosteric modulators of human D2 dopamine receptor | P14416 | DiscoveRx D2 beta-arrestin cells, luminescence, 90 min; 100% = 57 uM dopamine signal | potentiation, % (test concentration not listed) | actives 0.23% (n = 360,000) | AID 624464; in the data active = potentiation above about 50%
#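 PathHunter D2 cells, attached overnight at 37 deg C, received compound in DMSO plus dopamine at EC20 (50 nM final) for 90 min at 37 deg C. Beta-arrestin recruitment was read as luminescence after 1 h with detection reagent at ambient temperature.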
# D2 ag-2: activates the human D2 dopamine receptor; AID 624465; activation, % (concentration not given with the values); DiscoveRx PathHunter D2 beta-arrestin, luminescence, 90 min; 100% = 57 uM dopamine signal; actives 0.084% (n = 360,000); P14416; in the data active = activation above about 40%
#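 Agonist mode: compounds alone added to overnight-plated D2 PathHunter cells for 90 min at 37 C, with 57 uM final dopamine (EC100) defining full response. Beta-arrestin recruitment detected by chemiluminescent reagent, read after 1 h at ambient temperature.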
# LDHA block: inhibitors of human lactate dehydrogenase A | P00338 | purified LDHA, NADH/diaphorase-resazurin fluorescence; active compounds read low | activity change, % (values are at about 110 or 230 µM) | actives 0.15% (n = 480,000); in the data active = activity change below about -30%
#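 Human LDH5 (2 nM) was incubated with 0.06 mM NADH and 0.2 mM pyruvate for 5 min at room temperature in Tris pH 7.4. Remaining NADH was coupled through diaphorase/resazurin, and resorufin fluorescence was read at 0 and 20 min.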
# D2 PAM-2: positive allosteric modulators of human D2 dopamine receptor; potentiation, % at 10 µM; AID 485347; HEK293 T-REx D2, calcium flux, EC20 dopamine potentiation; P14416; actives 0.34% (n = 340,000);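 active = potentiation over 3 SD above the plate norm, cut at about 30% in these data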
#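 Primary screen. Calcium kinetics in induced HEK293 T-REx D2 cells: compound pre-addition 180 s, EC20 dopamine, 180 s more.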
# Numbers stand for hits; – = inactive; ? = inconclusive; · = no result shown. Rows were chosen to be rich in hits. Some 2.1% of all compounds tested hit in one or more screens of this group.
SMILES,D2 ag-1,D2 antag,D2 PAM-1,D2 ag-2,LDHA block,D2 PAM-2
C=C1CCN([C@H](C(=O)OCc2ccc(C)cc2)C(C)C)S(=O)(=O)c2ccccc21,–,–,–,–,–,–
NC1=NC[C@H](Cc2ccc(O)cc2)N1CCc1cccc(F)c1,–,39,–,–,–,–
Cc1ccc(F)c(NC(=O)CCN=C2NS(=O)(=O)c3ccccc32)c1,·,·,·,·,–,·
O=C(O)C1(c2ccc(Cl)cc2)CCCCC1,·,·,·,·,–,·
COc1cc(C(=O)O/N=C(\N)Cc2ccc([N+](=O)[O-])cc2)cc(OC)c1OC,–,–,?,?,–,–
Cc1occc1-c1nnc(-c2cc([N+](=O)[O-])cc([N+](=O)[O-])c2)o1,–,–,66,?,–,–
Cc1nc2cc(NC(C)C(=O)Nc3ccc(C(C)C)cc3)ccc2o1 (stereo not given),·,·,·,·,–,·
Cc1cccc2cc(C#N)c(SCC(=O)N3CC(=O)Nc4ccccc43)nc12,–,34,–,–,–,–
O=C(CCc1ncc(-c2ccc(Cl)cc2)o1)Nc1ccc2ccccc2c1,·,·,·,·,–,·
CC(=O)c1c(C)cc(C)c(COC(=O)c2ccccn2)c1C,·,·,·,·,–,·
CC(=O)Nc1ccc(CN2CCN(c3cccc(C(F)(F)F)c3)CC2)cc1,–,43,–,–,–,–
COc1ccccc1NC(=O)Nc1nc(C(C)(C)C)cs1,–,35,–,–,–,–
N#Cc1c(-c2csc(-c3no[n+]([O-])c3C#N)c2)no[n+]1[O-],·,·,·,·,–,·
COc1ccc2c(c1)cc(C(=O)Nc1ccc(C)cc1C)n2C,·,·,·,·,–,·
COc1ccccc1Nc1nn2c(=O)c3ccc(C(=O)NCc4cccnc4)cc3nc2s1,–,–,·,·,·,30.1
CCc1ccc2oc(C(=O)NCC(c3cccs3)N3CCCC3)cc(=O)c2c1 (stereo not given),·,·,·,·,–,·
CCOC(=O)c1c(C)[nH]c(C)c1S(=O)(=O)NCC1CCN(Cc2ccc(C)cc2)CC1,–,87,–,–,–,–
Cc1ccccc1Nc1nc(N)nc(COC(=O)CCS(=O)(=O)c2ccccc2)n1,–,32,–,–,–,–
COc1cc(NC(=O)c2noc(C)c2[N+](=O)[O-])c(OC)cc1Cl,–,–,–,45,–,–
COc1ccc(N2C(=O)C(C)(C)CS2(=O)=O)cc1S(=O)(=O)N1CCc2ccccc21,·,·,·,·,–,·
O=C(CSc1nccn1-c1ccccc1)Nc1ccc2c(c1)OCO2,–,–,–,–,–,–
CNC(=S)NC1CC2CCCC(C1)N2Cc1ccc(C)cc1 (stereo not given),–,81,–,–,–,–
CC(=O)Oc1ccc(Oc2ccc(-c3noc(C)n3)cc2)cc1,–,–,–,–,–,33
CC(C)Nc1nc(Cl)nc(NC2CCCCC2)n1,–,–,–,–,–,–
CCN(CC)S(=O)(=O)c1ccc(O)c(NC(=O)CN2CCc3ccccc3C2)c1,–,–,–,–,–,–
SMILES,D2 ag-1,D2 antag,D2 PAM-1,D2 ag-2,LDHA block,D2 PAM-2
S=c1[nH]nc(-c2ccc(Br)o2)n1Cc1ccccc1,–,–,–,–,–,35
NNC(=O)c1cc2cc3ccccc3nc2s1,–,–,–,–,-34.2,–
N#Cc1cn2ncnc2nc1N,·,·,·,·,-31,·
Cc1ccc2c(COC(=O)Cc3n[nH]c(=O)c4ccccc34)cc(=O)oc2c1C,·,·,·,·,–,·
COC(=O)c1c(C)[nH]c(C(=O)OCC(=O)Nc2ccc(Cl)cn2)c1C,·,·,·,·,–,·
Cc1ccc(S(=O)(=O)Cc2ccc(C(=O)N3CCc4ccccc4C3)o2)cc1,–,–,–,–,–,58
O=C(Nc1ccccc1)NC1CCN(Cc2ccccc2)CC1,·,·,·,·,–,·
CCCn1c(CCc2ccccc2)nnc1SCC(=O)N1CCCC1,–,–,–,–,–,–
COc1cc(OC)cc(N2CCN(S(=O)(=O)c3ccc(-n4cnnn4)cc3)CC2)c1,–,46.3,–,–,–,–
CCc1ccc(-c2c(C)sc(N)c2C#N)cc1,·,·,·,·,–,·
